For 66 compounds, inhibition results are on record in PubChem BioAssay AID652154 (Broad Institute, 2013).

Out of some 360,000 compounds screened, about 4,200 (1.2%) were called active. This is one part of a sample in which actives are shown more often than they occur. Unmarked numbers belong to inactive results.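 How the source made its calls: active means mean replicate inhibition at least 60% with every replicate also reaching 60%; inconclusive means only one of the two criteria is met; inactive means mean below 60% and not all replicates reaching 60%.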

The test is described as follows: inhibitors of PAX8-driven TPO luciferase reporter, primary screen, RMG-I cells, single concentration (AID 652154).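 Further: luciferase light reporting Pax8 driven TPO promoter activity; plate controls were median of neutral control wells for no effect and mitoxantrone controls for full effect.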 As to conditions: SteadyGlo, 24 h, at 12.6 µM, hits give high values. (A reporter such as luciferase makes a cellular process visible.)
By inhibition is commonly meant the drop in the measured response relative to a control, in per cent. Consider `COc1cc(C(=O)CCc2ccc3c(c2)OCO3)cc(OC)c1OC`, for which the inhibition was -6.52%.

With `COc1cc(C2CC(=O)Oc3cc(OC)c(OC)c(OC)c32)cc(OC)c1OC` (stereo unspecified), the inhibition is -2.9%.

As to `COc1cc(C2c3cc4c(cc3C(O)C3COC(=O)C23)OCO4)cc(OC)c1OC` (stereo unspecified), the inhibition was 77.3% (active).

As for `Cc1ccccc1S(=O)(=O)N1[C@@H]2CNC[C@H]1C2c1ccc(-c2cccnc2)cc1` (stereo partly specified), the inhibition is 19.3%.

Turning to `CC(C)C(C)NC(=O)COc1nc2ccccc2nc1N(C)C1CCCCC1` (stereo unspecified), the inhibition was 0.996%.

Regarding `CC(C)c1cc(C(=O)NC2CCCCCC2)c2ccccc2n1`, the inhibition is -9.13%.

As to `CN(c1ccc2nc3ccccc3c(=O)n2n1)C1CCCCC1`, the inhibition was 86% (active).

As for `CCC(=O)N(C)C[C@H]1[C@H](c2ccc(C3=CCCCC3)cc2)[C@@H](CO)N1C(C)=O`, the inhibition was -0.343%.

As to `O=C(Cc1ccccc1)N1C[C@@H]2[C@H](c3ccccc31)[C@@H](CO)N2C(=O)C1CC1`, the inhibition was 6.8%.

Turning to `O=C(c1cccnc1)N1CC[C@@H]2[C@@H](CO)Nc3ccc(-c4ccccc4)cc3[C@@H]21`, the inhibition is 1.4%.

As for `Cn1ccc(=Nc2ccc(NC(=O)c3ccc(N=c4ccn(C)c5ccc([N+](=O)[O-])cc45)cc3)cc2)cc1`, the inhibition was 79.6% (active).

In the case of `O=C(CCc1c[nH]c2ccccc12)NCCOc1ccccc1`, the inhibition was -5.95%.

On to `Cc1ccc(S(=O)(=O)Nc2ccc3c(c2)C(=O)N([C@@H](C)CO)C[C@@H](C)[C@H](CN(C)Cc2ccc4c(c2)OCO4)OCCCC[C@@H](C)O3)cc1`, for which the inhibition is -3.85%.

On to `COc1ccc(C#Cc2ccc([C@@H]3[C@H](CO)N4C(=O)CN(C(C)=O)C[C@@H]34)cc2)cc1`, for which the inhibition is -10.2%.

In the case of `C[C@@H]1CN([C@H](C)CO)C(=O)c2cc(NC(=O)Nc3ccc4c(c3)OCO4)ccc2O[C@@H](C)CCCCO[C@@H]1CN(C)Cc1ccc2c(c1)OCO2`, the inhibition was 25.2%.

Regarding `COc1cc2c(cc1OC)CN(C(=O)c1cc(S(=O)(=O)N3CCCCC3)ccc1Cl)CC2`, the inhibition is -3.73%.

Take `CNC(=O)C[C@@H]1CC[C@@H]2[C@@H](COc3ccc(NC(=O)c4ccc(F)cc4)cc3C(=O)N2C)O1`: the inhibition is -7.92%.

As to `COc1ccc(NC(=O)O[C@H]2[C@H](OC(=O)Nc3ccc4c(c3)OCO4)[C@@H](OC(=O)Nc3ccc4c(c3)OCO4)[C@@H](OC)O[C@@H]2CO)cc1`, the inhibition is 14.1%.

For `Cc1ccc(S(=O)(=O)N(C)C[C@H]2OCCCC[C@H](C)Oc3ccc(N(C)C)cc3C(=O)N([C@H](C)CO)C[C@@H]2C)cc1`, the inhibition is 32%.

As for `CCOc1c(Nc2cccc(Cl)c2)c(=O)c1=O`, the inhibition is -11.1%.

`COc1ccc(S(=O)(=O)Nc2cccc3c2O[C@@H](CN(C)C(=O)Nc2ccccc2)[C@@H](C)CN([C@H](C)CO)C3=O)cc1`: the inhibition was 11%.

As to `COc1ccc(/C=C/C(=O)OCC(=O)NCc2cccs2)cc1OC`, the inhibition was 72.7% (active).

`CCOc1ccc(C(CC(=O)O)n2cnnn2)cc1OC` (stereo unspecified): the inhibition was 7.25%.

Regarding `CO[C@@H]1CN(C)C(=O)c2ccc(NC(=O)C3CCC3)cc2OC[C@H](C)N(C(=O)CN(C)C)C[C@H]1C`, the inhibition is -10.4%.

Regarding `COc1ccc(S(=O)(=O)Nc2ccc3c(c2)C(=O)N([C@H](C)CO)C[C@@H](C)[C@H](CN(C)S(=O)(=O)c2ccc(Cl)cc2)OCCCC[C@@H](C)O3)cc1`, the inhibition is 55.8%.

Regarding `CNC(=O)C[C@H]1CC[C@H]2[C@H](COc3ccc(NC(=O)c4cc(C)on4)cc3C(=O)N2C)O1`, the inhibition is 57.2%.

Turning to `O=C(C1CCCCC1)N1CC2(C1)[C@H](c1ccccc1)[C@@H](CO)N2CCC(F)(F)F`, the inhibition is -17.1%.

Consider `Brc1ccc(COCCc2cn(Cc3ccccc3)c3ccccc23)cc1`, for which the inhibition was -11.9%.

With `C[C@@H]1CCCCO[C@H](CN(C)C(=O)C2CCCCC2)[C@@H](C)CN([C@@H](C)CO)C(=O)c2cc(NC(=O)Nc3ccccc3)ccc2O1`, the inhibition is 80.3% (active).

Take `CC(C)NC(=O)Nc1ccc2c(c1)C(=O)N([C@H](C)CO)C[C@H](C)[C@H](CN(C)Cc1ccc(C(=O)O)cc1)OCCCC[C@@H](C)O2`: the inhibition was 2.34%.

As for `Cc1ccc(C)c(S(=O)(=O)N2CCN(CC(=O)Nc3ccc([N+](=O)[O-])cc3)CC2)c1`, the inhibition was 6.46%.

Take `Cc1ccccc1-c1n[nH]c(=S)n1/N=C/c1ccc(-c2ccccc2Br)o1`: the inhibition is -5.71%.

For the compound `N/C(=N\OS(=O)(=O)c1cccc([N+](=O)[O-])c1)c1ccncc1`, the inhibition is 134% (active).

Turning to `COCC(=O)Nc1ccc2c(c1)C(=O)N(C)C[C@@H](OC)[C@@H](C)CN(C(=O)Cc1ccccn1)[C@@H](C)CO2`, the inhibition was -15.1%.

On to `C=CCn1c(COc2cccc3cccnc23)nnc1SCC(=O)OC`, for which the inhibition was 21.9%.

On to `COc1ccccc1NC(=O)N1C[C@H]2[C@@H](c3ccccc31)[C@@H](CO)N2C(=O)C1CCCC1`, for which the inhibition is 14.9%.

In the case of `O=C(OCC(=O)N1CCN(C(=O)c2ccco2)CC1)c1cccc(O)c1`, the inhibition is -23.5%.

Turning to `COc1ccc(/C(N)=N/OC(=O)Cc2ccccc2)cc1`, the inhibition was -143%.

Turning to `CO[C@H]1CN(C)C(=O)c2ccc(NC(=O)c3ccno3)cc2OC[C@@H](C)N(S(C)(=O)=O)C[C@H]1C`, the inhibition is -22.4%.

Consider `CC(C)NC(=O)Nc1ccc2c(c1)C(=O)N([C@@H](C)CO)C[C@@H](C)[C@H](CN(C)Cc1ccc(C(=O)O)cc1)O2`, for which the inhibition is -28.1%.

For `Cc1ccc(S(=O)(=O)Nc2ccc3c(c2)C(=O)N([C@H](C)CO)C[C@@H](C)[C@@H](CN(C)C(=O)CCC(F)(F)F)OCCCC[C@@H](C)O3)cc1`, the inhibition is -2.28%.

Regarding `O=S(=O)(c1ccccc1)N1C[C@@H]2[C@H](c3ccccc31)[C@H](CO)N2Cc1ccccn1`, the inhibition was 19.7%.

Consider `Cc1ccc(NC(=O)O/N=C/c2cccc([N+](=O)[O-])c2)cc1`, for which the inhibition is -64.7%.

Turning to `C[C@@H]1CCCCO[C@@H](CN(C)Cc2ccc(C(F)(F)F)cc2)[C@@H](C)CN([C@H](C)CO)C(=O)c2cc(NC(=O)Nc3ccccc3)ccc2O1`, the inhibition was -1.66%.

Consider `CC1=C(C(=O)OC2CCCCC2)C(c2ccccc2F)NC(=O)N1` (stereo unspecified), for which the inhibition is 23.9%.

With `CN(C)CC#Cc1ccc([C@H]2[C@@H](CO)N(C(=O)C3CCC3)[C@H]2C#N)cc1`, the inhibition is 3.44%.

In the case of `O=C(CCl)Nc1ccc(Sc2ccc(NC(=O)CCl)cc2)cc1`, the inhibition is 87.7% (active).

`CN(c1ccccc1)S(=O)(=O)c1cc(C(=O)OCC(=O)N2CCN(C(=O)c3ccco3)CC2)ccc1Cl`: the inhibition is 80.9% (active).

Take `C[C@@H]1CN([C@@H](C)CO)S(=O)(=O)c2ccc(C3=CCCCC3)cc2O[C@@H]1CN(C)Cc1cccc(C(=O)O)c1`: the inhibition was -22.5%.

Consider `Cc1cccc(NC(=O)c2ccc([N+](=O)[O-])o2)c1`, for which the inhibition is 86.2% (active).

Take `CCCCC(O)(CCCC)C(=O)NN(C(=O)CCl)c1ccccc1`: the inhibition is -1.33%.

As to `O=C(CN1C(=O)c2ccccc2S1(=O)=O)N1CCc2ccccc21`, the inhibition was 90.5% (active).

Regarding `Cc1ccc(C)c(S(=O)(=O)N2CCN(c3ncnc4sccc34)CC2)c1`, the inhibition is 73.6% (active).

For the compound `CC(C)NC(=O)Nc1ccc2c(c1)C(=O)N([C@@H](C)CO)C[C@@H](C)[C@H](CN(C)C(=O)Cc1ccccc1)OCCCC[C@H](C)O2`, the inhibition is 4.73%.

On to `C[C@H](CO)N1C[C@H](C)[C@@H](CN(C)C(=O)Nc2ccc3c(c2)OCO3)OCCCC[C@H](C)Oc2ccc(NC(=O)Nc3ccc4c(c3)OCO4)cc2C1=O`, for which the inhibition is 12%.

For the compound `CN1CCN(C(=O)Cn2c(C(F)(F)F)nc3ccccc32)CC1`, the inhibition was 1.81%.

As for `Cc1ccc(S(=O)(=O)NC(C(=O)N2CCOCCOCCOCCOCC2)c2ccccc2)cc1` (stereo unspecified), the inhibition is 5.5%.

As to `CCCN(C)C[C@H]1Oc2cc(C#CCC3CCCC3)ccc2S(=O)(=O)N([C@@H](C)CO)C[C@@H]1C`, the inhibition is 2%.

Take `O=C(N[C@H]1CC[C@@H](CCn2cc(Cc3ccccc3)nn2)O[C@H]1CO)c1cnccn1`: the inhibition is -16.7%.

Consider `O=C(C[C@H]1C=C[C@H](NC(=O)Nc2ccccc2F)[C@@H](CO)O1)NCc1ccc(Cl)cc1`, for which the inhibition was -8.13%.

Regarding `CC[C@]1(O)C[C@@H]2CN(CCc3c([nH]c4ccccc34)[C@@](C(=O)OC)(c3cc4c(cc3OC)N(C)[C@H]3[C@@](O)(C(=O)OC)[C@H](OC(C)=O)[C@]5(CC)C=CCN6CC[C@]43[C@@H]65)C2)C1`, the inhibition was 94.6% (active).

For `OC[C@@H]1CN(Cc2ccc(-c3ccccc3)cc2)C[C@H](n2cnc3c(NC4CCCC4)ncnc32)O1`, the inhibition is 64.7% (active).

For `CC(C)c1cc(C(=O)N/N=C/C(Br)=C/c2ccccc2)n[nH]1`, the inhibition was 74.5% (active).

On to `Cc1noc(C)c1S(=O)(=O)Nc1ccc2c(c1)C(=O)N([C@H](C)CO)C[C@@H](C)[C@H](CN(C)C(=O)NC(C)C)OCCCC[C@@H](C)O2`, for which the inhibition was 16.4%.

Turning to `Cc1ccc(-c2cn3cc(C)ccc3n2)cc1`, the inhibition was 91.9% (active).

Regarding `C[C@H]1CN([C@@H](C)CO)C(=O)c2c(c3ccccc3n2C)-c2ccccc2CO[C@@H]1CN(C)Cc1ccc2c(c1)OCCN2C`, the inhibition is -18%.
